Several values for one entry are separate records, joined by “and”; a condition that tells them apart may be missing. Equal entries are not always repeated. Results filed as inconclusive are left out. Entries that show only a call come without a potency. Activity calls are given as the source filed them. Unless noted, calls come from the whole dose curve; as a rule, active = well fitted curve in the direction sought with a large enough effect; inconclusive = small, poorly fitted or top-dose-only effect, or another doubt; inactive = no such curve, though single readings can be large; an effect the other way counts as inactive or inconclusive.
What was measured:
[1] = Cellular Toxicity (caspase-3) HepG2 (AID 654); details: HepG2 caspase-3 activation, luminescence, 0% = DMSO only, 100% = tamoxifen; series mostly up to 92.2 µM;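 note: cells exposed to compound for 16 hours before reading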
Procedure, shortened: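 Concentration-response AC50 values reflect caspase-3/7 induction in HepG2 cells after 16 hours of compound exposure, quantified by luminescence from liberated aminoluciferin and referenced to 100 uM tamoxifen as full stimulation.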

[2] = Cellular Toxicity (caspase-3) Jurkat (AID 655); details: Jurkat caspase-3 activation, luminescence; series mostly up to 92.2 µM;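 note: cells exposed to compound for 16 h at 37 °C before reading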; note: potency is the fitted concentration of half-maximal effect
Procedure, shortened: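 Jurkat cells (5000/well) in complete medium exposed 16 h at 37 C; caspase-3/7 activity read by Caspase-Glo luminescence after 20 min at room temperature. Normalized to DMSO and 100 uM tamoxifen; AC50 from Hill fits.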

[3] = Cellular Toxicity (caspase-3) HUV-EC-C (AID 656); details: HUV-EC-C cells, caspase-3 activation (apoptosis), vehicle = 0, 100 µM tamoxifen = 100%; series mostly up to 92.2 µM
Procedure, shortened: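 HUV-EC-C cells (1000/well) in complete medium, compound-treated 16 h at 37 °C; caspase-3/7 activity read by Caspase-Glo 3/7 luminescence. Normalized to DMSO (basal) and 100 uM tamoxifen (100%); AC50 from Hill-equation concentration-response fits.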

[4] = Cellular Toxicity (caspase-3) BJ (AID 658); details: BJ fibroblasts, luminescence; Potency: caspase-3 activation; series mostly up to 91.7 µM; note: potency is the fitted concentration of half-maximal effect
Procedure, shortened: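 Caspase-Glo 3/7 luminescence, read 1 hr after reagent at room temperature, in normal BJ fibroblasts exposed 16 hours at 37 °C. AC50 values from Hill-equation concentration-response, scaled between DMSO basal and 10 uM staurosporine as 100%.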

[5] = Cellular Toxicity (caspase-3) MRC-5 (AID 659); details: MRC-5 cells, luminescence; Potency: caspase-3 activation; series mostly up to 91.7 µM; note: potency is the fitted concentration of half-maximal effect
Procedure, shortened: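 Luminescent Caspase-Glo 3/7 read-out (1 h, room temperature) after a 16 h, 37 °C compound exposure of MRC-5 lung fibroblasts at 1500 cells/well. Concentration-response AC50 from Hill equation; 0% DMSO, 100% 10 uM staurosporine.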

[6] = Cellular Toxicity (caspase-3) Mesangial (AID 660); details: mesangial cells, normalized: DMSO 0%, 100 µM tamoxifen 100%; series mostly up to 91.7 µM;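 note: cells exposed to compound for 16 h before the caspase read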
Procedure, shortened: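 AC50 values come from Hill-equation fits of caspase 3/7 activation, measured as Caspase-Glo luminescence in human glomerular mesangial cells exposed to compound for 16 h at 37 °C; 100% set by 100 uM tamoxifen.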

[7] = Cellular Toxicity (caspase-3) SK-N-SH (AID 661); details: SK-N-SH caspase-3 activation, qHTS; caspase-3 activation: at 91.7 µM (top of the series), DMSO as zero, staurosporine as full; note: potency is the fitted concentration of half-maximal effect
Procedure, shortened: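 Apoptosis readout in SK-N-SH neuroblastoma: Caspase-Glo 3/7 luminescence following 16 hr treatment in complete culture medium. Normalization used DMSO and 10 uM staurosporine controls.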

[8] = Cellular Toxicity (caspase-3) H-4-II-E (AID 663); details: H-4-II-E rat hepatoma, scaled: DMSO 0%, 100 µM tamoxifen 100%; series mostly up to 92.2 µM;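 note: cells exposed to compound for 16 hr before readout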
Procedure, shortened: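 Caspase 3/7 activation measured by luminescent aminoluciferin substrate cleavage after 16 hr compound treatment of H-4-II-E cells in complete medium. Increase normalized between DMSO (basal) and 100 uM tamoxifen (100%); Hill-equation AC50 from concentration-response.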

[9] = Cellular Toxicity (caspase-3) Hek293 (AID 664); details: HEK293 caspase-3 activation, DMSO = 0%, 100 µM tamoxifen = 100%; series mostly up to 92.2 µM;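 note: cells exposed to compound for 16 h at 37 °C before readout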
Procedure, shortened: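 Apoptosis readout: Caspase-Glo 3/7 signal in human HEK293 cells following 16-hour compound incubation. Responses scaled between DMSO baseline and 100 uM tamoxifen.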

[10] = target: 3',5'-cyclic-AMP phosphodiesterase 4B (Homo sapiens) (UniProt Q07343); assay: qHTS Assay for Inhibitors of PDE-IV (AID 607; active = well fitted activation curve with a large enough effect in the main read-out, with a control signal flat, not every such curve was filed as active); details: HEK293 ACTOne CNG channel cells, membrane potential fluorescence; series mostly up to 22.9 µM
Procedure, shortened: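 Live HEK293 cells with a modified cyclic nucleotide-gated (CNG) channel report intracellular cAMP via membrane-potential dye fluorescence (ex 535/em 590 nm). Endogenous PDE-IV was targeted. Compounds were tested at up to 22.9 uM final; RO 20-1724 100 uM served as control.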

Sequence of 3',5'-cyclic-AMP phosphodiesterase 4B (Homo sapiens) (Q07343 whole entry, looked up): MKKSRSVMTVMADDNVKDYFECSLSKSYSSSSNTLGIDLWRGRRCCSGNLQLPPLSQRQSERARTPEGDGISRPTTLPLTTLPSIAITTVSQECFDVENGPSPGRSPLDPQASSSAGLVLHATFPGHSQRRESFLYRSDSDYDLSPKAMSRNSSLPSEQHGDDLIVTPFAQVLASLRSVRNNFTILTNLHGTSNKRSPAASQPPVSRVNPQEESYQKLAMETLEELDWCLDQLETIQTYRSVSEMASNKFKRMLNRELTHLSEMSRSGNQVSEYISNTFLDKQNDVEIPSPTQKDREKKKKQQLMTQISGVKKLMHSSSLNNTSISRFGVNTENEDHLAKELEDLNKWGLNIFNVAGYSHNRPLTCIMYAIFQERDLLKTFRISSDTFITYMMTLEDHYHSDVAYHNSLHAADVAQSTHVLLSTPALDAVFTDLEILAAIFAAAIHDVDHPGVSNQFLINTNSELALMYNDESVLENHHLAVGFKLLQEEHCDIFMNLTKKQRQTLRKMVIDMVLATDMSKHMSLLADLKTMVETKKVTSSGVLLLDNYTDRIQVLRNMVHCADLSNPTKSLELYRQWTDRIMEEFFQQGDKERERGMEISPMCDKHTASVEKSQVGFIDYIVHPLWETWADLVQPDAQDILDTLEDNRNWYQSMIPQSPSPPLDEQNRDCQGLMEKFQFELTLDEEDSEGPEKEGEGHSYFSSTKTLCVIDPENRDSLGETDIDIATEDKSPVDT

Structure (SMILES)	outcome [1]	Potency [2]	outcome [3]	Potency [4]	Potency [5]	outcome [6]	Potency [7]	outcome [8]	outcome [9]	caspase-3 activation [7]	Potency [10]
CC(C)(C)c1cc(O)ccc1O	inactive	inactive	inactive	inactive	inactive	inactive	inactive	inactive	inactive	–	–
O=[N+]([O-])c1ccc(F)c([N+](=O)[O-])c1	inactive	inactive	inactive	inactive	inactive	inactive	inactive	inactive	inactive	–	–
O=Cc1ccco1	inactive	inactive	inactive	inactive	inactive	inactive	inactive	inactive	inactive	–	–
CC(C)CCON=O	inactive	inactive	inactive	inactive	inactive	inactive	inactive	inactive	inactive	–	–
C[C@H]1CCC[C@H](O)CCCCCc2cc(O)cc(O)c2C(=O)O1	inactive	inactive	inactive	inactive	inactive	inactive	inactive	inactive	inactive	–	–
C[C@]12CCC(=O)C[C@@H]1CC[C@@H]1[C@@H]2CC[C@]2(C)[C@@H](O)CC[C@@H]12	inactive	inactive	inactive	inactive	inactive	inactive	inactive	inactive	inactive	–	–
S=C=S	inactive	inactive	inactive	inactive	inactive	inactive	inactive	inactive	inactive	–	–
CC(C)Nc1ccc(Nc2ccccc2)cc1	inactive	inactive	inactive	inactive	inactive	inactive	inactive	–	inactive	–	–
ClC(Cl)(Cl)Cl	inactive	inactive	inactive	inactive	inactive	inactive	inactive	inactive	inactive	–	–
O=C1C2CC=CCC2C(=O)N1SC(Cl)(Cl)Cl (centres undefined)	inactive	1.58 µM (active)	inactive	inactive	inactive	inactive	–	inactive	inactive	–	–
O=C1CCO1	inactive	inactive	inactive	inactive	inactive	inactive	inactive	inactive	inactive	–	–
[O]=[Cr](=[O])([OH])[O][Cr](=[O])(=[O])[OH]	inactive	31.6 µM (active)	–	15.8 µM (active)	20 µM (active) and 25.1 µM (active)	inactive	20 µM (active)	inactive	inactive	80.2% (active)	–
[O]=[Cd]	inactive	inactive	inactive	inactive	inactive	inactive	inactive	inactive	inactive	–	–
Oc1cc(Cl)c(Cl)cc1Cl	inactive	inactive	inactive	inactive	inactive	inactive	inactive	inactive	inactive	–	–
ClC=C(Cl)Cl	inactive	inactive	inactive	inactive	inactive	inactive	inactive	inactive	inactive	–	–
C[C@H]1CC[C@@H]2[C@@H](C)[C@H]3[C@H](C[C@H]4[C@@H]5CC=C6CC(O[C@@H]7O[C@H](CO)[C@H](O)[C@H](O[C@@H]8O[C@H](CO)[C@@H](O)[C@H](O)[C@H]8O)[C@H]7O[C@H]7O[C@@H](C)[C@H](O)[C@@H](O)[C@H]7O)CC[C@]6(C)[C@H]5CC[C@]34C)N2C1 (some centres undefined)	inactive	inactive	inactive	inactive	inactive	inactive	inactive	inactive	inactive	–	–

Structure (SMILES)	outcome [1]	Potency [2]	outcome [3]	Potency [4]	Potency [5]	outcome [6]	Potency [7]	outcome [8]	outcome [9]	caspase-3 activation [7]	Potency [10]
C=CCN=C=S	inactive	inactive	inactive	inactive	inactive	inactive	inactive	inactive	inactive	–	–
O=C(O)C(Cl)(Cl)Cl	inactive	inactive	inactive	inactive	inactive	inactive	inactive	inactive	inactive	–	–
CCOC(=O)c1ccccc1C(=O)OCC	inactive	inactive	inactive	inactive	inactive	inactive	inactive	inactive	inactive	–	–
[Cl-].[Cl-].[Hg+2]	inactive	inactive	inactive	inactive	inactive	inactive	inactive	inactive	inactive	–	–
Clc1ccccc1Cl	inactive	inactive	inactive	inactive	inactive	inactive	inactive	inactive	inactive	–	–
ClCC1CO1 (centres undefined)	inactive	inactive	inactive	inactive	inactive	inactive	inactive	inactive	inactive	–	–
O=[N+]([O-])c1ccccc1	inactive	inactive	inactive	inactive	inactive	inactive	inactive	inactive	inactive	–	–
O=C1C=CC(=O)C=C1	inactive	inactive	inactive	inactive	inactive	inactive	inactive	inactive	inactive	–	inactive
O=CC=O	inactive	inactive	inactive	inactive	inactive	inactive	inactive	inactive	inactive	–	–
CCCCCl	inactive	inactive	inactive	inactive	inactive	inactive	inactive	inactive	inactive	–	–
NNC(N)=O	inactive	inactive	inactive	inactive	inactive	inactive	inactive	inactive	inactive	–	inactive
CCCCCCCCOC(=O)c1ccccc1C(=O)OCCCCCCCC	inactive	inactive	inactive	inactive	inactive	inactive	inactive	inactive	inactive	–	–
O=C/C=C/c1ccccc1	inactive	inactive	inactive	inactive	inactive	inactive	inactive	inactive	inactive	–	–
COc1ccc2c(c1OC)C(=O)OC2C1c2cc3c(cc2CCN1C)OCO3 (centres undefined)	inactive	inactive	inactive	inactive	inactive	inactive	inactive	inactive	inactive	–	–
COC1=CC(=O)O[C@@H](/C=C/c2ccccc2)C1	inactive	inactive	inactive	inactive	inactive	inactive	inactive	inactive	inactive	–	–
